Screening data deposited in PubChem by several laboratories.
This is a sample that favours compounds with a hit; in the whole collection about 3.8% have one here.
HSF1 inhib: HSF1 inhibition; activity change, negative = inhibition, % at 7.5 µM (by protocol); NIH3T3-HGL HSE-luciferase, MG132-induced, luminescence 8 h; stronger effect = lower value; hit rate 0.77% among 300,000; AID 2098;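 active = more than half of replicate wells show activity change below -50%, luminescence cut by over half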;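 also: luciferase reports HSF-1 transcriptional activity via heat shock element; 0% = median of DMSO wells and -100% = zero luminescence signal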
HSF-1 act: increases HSF-1 driven luciferase reporter signal; NIH3T3-HGL HSF-1 luciferase reporter, MG132, 8 h; 100% = twice DMSO control signal; activation, % at 9 µM; hit rate 1.7% among 300,000; AID 504408;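 active = mean replicate activation of at least 50% with a set share of replicates each reaching 50%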;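 also: 0% = median of the neutral control wells and 100% = twice that signal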
HSP90 refold inh: inhibitors of HSP90 luciferase refolding in rabbit reticulocyte lysate; hit rate 0.91% among 290,000; inhibition, % at 5.6 µM; AID 1789; luciferase refolding luminescence, 3 h;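 active = inhibition above the screen-wide mean plus 3 SD, computed separately per campaign, cut at about 16% in these data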;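 also: 0% = DMSO wells and 100% = 60 µM geldanamycin wells; inhibitors lower the luminescence because luciferase stays unfolded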
Hsp70 act: transcriptional activators of Hsp70. activation, % at 10 µM. HeLa Hsp70 promoter luciferase reporter, luminescence; scaled: vehicle 0, proteasome-inhibitor control 100%. hit rate 0.04% among 200,000;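 active = activation above the mean across all tested compounds plus 3 SD, cutoff set per campaign, cut at about 5.5% in these data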;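 also: 100% = MG132 at 30 µM as the positive control and 0% = DMSO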
NALP1 inh: inhibitors of NALP1 inflammasome in yeast; S. cerevisiae NALP1/ASC/caspase-1 growth, X-gal OD620, 72 h; inhibition, % at 10 µM; hit rate 0.61% among 280,000; in the data active = inhibition mostly above about 24%, no sharp cut-off; inactive = mostly below about 32%
pCIP destab: compounds decreasing mouse p/CIP protein stability; Q05BA5; AID 1984; hit rate 0.01% among 290,000; F442A p/CIP-EGFP cells, EGFP fluorescence, 16 h; decrease of EGFP signal, % at 10 µM;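 active = EGFP signal decrease of at least 30% at 10 µM or well 3 SD below plate mean, unless failing retest; inactive = the rest, including hits failing retest or dose response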
Hsp70 act dose: activates Hsp70 transcription in dose response; calls only at 99 µM; shares compounds with Hsp70 act; hit rate 10% among 70; HeLa hsp70.1pr-luc reporter, luciferase luminescence; AID 1252;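 active = over 50% activation at some tested dose; inactive = under 50% activation at every tested dose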
Starred values were filed as active, the others as inactive.

Results for O=C1NC(=S)NC(=O)C1=Cc1ccc(OCC(=O)N2CCCC2)cc1 ?
HSF1 inhib: -4; HSF-1 act: 1; HSP90 refold inh: 1; NALP1 inh: 7; pCIP destab: -3

How did CNc1cc(Cl)c2nonc2c1[N+](=O)[O-] do in these assays?
HSF1 inhib: 113; HSF-1 act: 168*; HSP90 refold inh: 4; Hsp70 act: 18*; NALP1 inh: 8; pCIP destab: -26; Hsp70 act dose: inactive

Results for CC(=O)Nc1ccccc1C(=O)OCC(=O)c1ccc2ccccc2c1 ?
HSF1 inhib: 22; HSF-1 act: 27; HSP90 refold inh: -1; Hsp70 act: 0; NALP1 inh: 3; pCIP destab: -8

What do the screens show for `CCCCCn1c(=O)c(C(=O)Nc2nc(CC(=O)OCC)cs2)c(O)c2ccccc21`?
HSF1 inhib: -6; HSF-1 act: -7; HSP90 refold inh: 2; Hsp70 act: 0; NALP1 inh: 2; pCIP destab: 7

What do the screens show for `CCCCC1C(=O)NC(=S)NC1=O`?
HSF1 inhib: -67*; HSF-1 act: -70; HSP90 refold inh: 2; Hsp70 act: 0; NALP1 inh: 13; pCIP destab: 3

What do the screens show for `O=C(c1ccccc1)C(CN1CCCC1)c1ccccc1` (configuration not stated)?
HSF1 inhib: 22; HSF-1 act: 50; HSP90 refold inh: -1; Hsp70 act: 0; NALP1 inh: 94*; pCIP destab: -4

Results for COc1ccc(C(=O)OC2CC3CCC(C2)[N+]3(C)[O-])cc1OC (configuration not stated) ?
HSF1 inhib: -2; HSF-1 act: 6; HSP90 refold inh: -2; NALP1 inh: 8; pCIP destab: -16

Results for COc1ccc(Br)cc1CN1CCN(CCO)CC1 ?
HSF1 inhib: -87*; HSF-1 act: -89; HSP90 refold inh: 2; Hsp70 act: 0; NALP1 inh: 23; pCIP destab: -2

What do the screens show for `Nc1ccccc1C(=O)OCC(=O)c1ccc2c(c1)OCCO2`?
HSF1 inhib: -57*; HSF-1 act: -57; HSP90 refold inh: 1; Hsp70 act: 0; NALP1 inh: -9; pCIP destab: -4

How did CN1/C(=C\C=C\C2=[N+](C)c3ccc4ccccc4c3C2(C)C)C(C)(C)c2ccccc21 do in these assays?
HSP90 refold inh: 8; Hsp70 act: 0; NALP1 inh: 57*; pCIP destab: 2

What do the screens show for `COc1cc(Br)cc(CN2CCN(C)CC2)c1O`?
HSP90 refold inh: -5; Hsp70 act: 1; NALP1 inh: 20; pCIP destab: -6

How did CCOC(=O)c1c(C=O)c2ccccc2n1Cc1ccccc1 do in these assays?
HSF1 inhib: 15; HSF-1 act: 23; HSP90 refold inh: -2; NALP1 inh: 7; pCIP destab: -2

What do the screens show for `CCN1CCN(Cc2cc(Br)ccc2O)CC1`?
HSF1 inhib: 0; HSF-1 act: -3; HSP90 refold inh: 4; Hsp70 act: 0; NALP1 inh: 43*; pCIP destab: 2

Results for CS(=O)(=O)NCc1nnc2n1-c1ccc(Cl)cc1C(c1ccccc1)=NC2 ?
HSF1 inhib: 3; HSF-1 act: 1; HSP90 refold inh: 1; Hsp70 act: 0; NALP1 inh: 0; pCIP destab: -2

Results for C=CCn1c(O)c(C(C)=NC2CC2)c(=O)[nH]c1=O ?
HSF1 inhib: 5; HSF-1 act: 15; HSP90 refold inh: -3; Hsp70 act: 0; NALP1 inh: -2; pCIP destab: 1

Results for C=CCn1c(O)c(C(C)=NC2CCN(Cc3ccccc3)CC2)c(=O)[nH]c1=O ?
HSF1 inhib: -88*; HSF-1 act: -91; HSP90 refold inh: -1; pCIP destab: 5

What do the screens show for `COCCNC(=O)CN1C(=O)C(C)N=C(c2ccccc2)c2cc(Cl)ccc21` (configuration not stated)?
HSF1 inhib: -1; HSF-1 act: 12; HSP90 refold inh: -2; NALP1 inh: 15; pCIP destab: -13

How did C=CCn1c(O)c(C(C)=NCCN2CCCCC2)c(=O)[nH]c1=O do in these assays?
HSF1 inhib: -5; HSF-1 act: -6; HSP90 refold inh: -2; Hsp70 act: 0; NALP1 inh: -5; pCIP destab: -12

How did Cc1cc([N+](=O)[O-])c(Cl)cc1NC(=O)C(C)C do in these assays?
HSF1 inhib: -5; HSF-1 act: -22; HSP90 refold inh: -1; Hsp70 act: 0; NALP1 inh: 23; pCIP destab: 5

Results for COc1cccc(C2C([N+](=O)[O-])=C(N)Oc3c2c(=O)oc2ccccc32)c1 (configuration not stated) ?
HSF1 inhib: 37; HSF-1 act: 59*; HSP90 refold inh: 1; Hsp70 act: 0; NALP1 inh: -4; pCIP destab: -8

How did O=C1C(=O)c2ccccc2-c2ccccc21 do in these assays?
HSF1 inhib: -94*; HSF-1 act: -95; HSP90 refold inh: 11; Hsp70 act: 0; NALP1 inh: -19; pCIP destab: -16

What do the screens show for `COC(=O)C1CN(C#N)N(c2ccc(Cl)cc2)C12c1ccccc1-c1ccccc12` (configuration not stated)?
HSF1 inhib: -95*; HSF-1 act: -95; HSP90 refold inh: 5; Hsp70 act: 6.6*; NALP1 inh: 13; pCIP destab: -18; Hsp70 act dose: inactive

What do the screens show for `O=C1C(=O)c2cccc3cccc1c23`?
HSF1 inhib: -16; HSF-1 act: -13; HSP90 refold inh: -4; Hsp70 act: 0; NALP1 inh: -14; pCIP destab: -4

Results for C=CCn1c(O)c(C(CC)=NCC2CCCO2)c(=O)[nH]c1=O (configuration not stated) ?
HSF1 inhib: 30; HSF-1 act: 65*; HSP90 refold inh: 0; NALP1 inh: -44; pCIP destab: 14

How did CCn1nc(-c2ccccc2)nc2c(=O)n(C)c(=O)nc1-2 do in these assays?
HSP90 refold inh: 83*; Hsp70 act: -1; NALP1 inh: 42*; pCIP destab: 1

What do the screens show for `CSCc1nnc2n1-c1ccc(Cl)cc1C(c1ccccc1)=NC2`?
HSF1 inhib: -87*; HSF-1 act: -89; HSP90 refold inh: -2; Hsp70 act: -1; NALP1 inh: 31; pCIP destab: -9

What do the screens show for `C=CCn1c(O)c(/C(C)=N/N2CCCCC2)c(=O)[nH]c1=O`?
HSF1 inhib: 25; HSF-1 act: 67*; HSP90 refold inh: 2; pCIP destab: 1
